Targets with a hit are over-represented here; the source holds about 7,900 in all. About 0.6% of all pairs of compound and target were hits. Values without a mark were called inactive.
What was measured:
Experiment in all cases: log2 fold change, soluble protein after heating vs DMSO (PISA); higher = thermal stabilisation; K562 cells, 10 uM, 30 min; active = over 0.2 and 3.5 SD of the protein, either way, in both replicates (recomputed)
[1] = compound: COC1=CC=C(C=C1)CN2C=CC3=C2C=C(C=C3)C(=O)NO
Outline: (§1)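 K562 cells at 2×10^6 cells/mL were exposed to 10 μM compound for 30 min, then aliquots were heated for 3 min across 48°C-58°C, pooled, and extracted in PBS containing 0.5% NP-40 at 4°C. The supernatant after 21,000xg for 90 min was taken as soluble protein and measured by TMTpro 16plex LC-MS/MS with channel sums equalised. Thermal stability is reported relative to control samples, with values from duplicates. Fold changes are given on a log2 scale.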

[2] = compound: CON(C)C(=O)N1N=C(c2cc(F)ccc2F)S[C@@]1(CCCN)c1ccccc1 [filanesib]
Outline: as §1

[3] = compound: CO[C@H]1C[C@@H]2CC[C@@H](C)[C@@](O)(O2)C(=O)C(=O)N2CCCC[C@H]2C(=O)O[C@H]([C@H](C)C[C@@H]2CC[C@H](n3cnnn3)[C@H](OC)C2)CC(=O)[C@H](C)/C=C(\C)[C@@H](O)[C@@H](OC)C(=O)[C@H](C)C[C@H](C)/C=C/C=C/C=C/1C [zotarolimus]
Outline: as §1

[4] = compound: COc1cc(C(=O)O)ccc1NC(=O)[C@@H]1N[C@@H](CC(C)(C)C)[C@](C#N)(c2ccc(Cl)cc2F)[C@H]1c1cccc(Cl)c1F [idasanutlin]
Outline: as §1

[5] = compound: COc1cc(Nc2ncc3c(n2)-c2ccc(Cl)cc2C(c2c(F)cccc2OC)=NC3)ccc1C(=O)O [alisertib]
Outline: as §1

[6] = compound: COc1cc2nc(-c3cc(F)ccc3O)nc(N[C@@H]3CNC[C@H]3C(C)(C)O)c2cc1OC
Outline: as §1

[7] = compound: COc1cc2ncnc(Nc3ccc(F)c(Cl)c3)c2cc1OCCCN1CCOCC1 [gefitinib]
Outline: as §1

[8] = compound: COc1cccc2cc(-c3nc([C@H]4CC[C@H](C(=O)O)CC4)n4ncnc(N)c34)[nH]c12
Outline: as §1

[9] = compound: CS(=O)(=O)CCNCc1ccc(-c2ccc3ncnc(Nc4ccc(OCc5cccc(F)c5)c(Cl)c4)c3c2)o1 [lapatinib]
Outline: as §1

[10] = compound: CS(=O)(=O)N1CCN(Cc2cc3nc(-c4cccc5[nH]ncc45)nc(N4CCOCC4)c3s2)CC1 [pictilisib]
Outline: as §1

OSTC (UniProt Q9NRP0)
Sequence of UniProt Q9NRP0 (Q9NRP0 whole entry, looked up): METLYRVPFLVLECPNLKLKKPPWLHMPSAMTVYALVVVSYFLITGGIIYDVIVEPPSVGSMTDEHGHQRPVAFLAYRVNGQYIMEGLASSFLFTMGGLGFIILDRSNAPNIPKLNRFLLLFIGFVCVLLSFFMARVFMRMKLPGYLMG
log2 fold change [1]: -0.05
log2 fold change [2]: -0.171
log2 fold change [3]: -0.105
log2 fold change [4]: -0.041
log2 fold change [5]: -0.101
log2 fold change [6]: -0.184
log2 fold change [7]: 0.018
log2 fold change [8]: 0.026
log2 fold change [9]: -0.041
log2 fold change [10]: 0.162

MRPS10 (UniProt P82664)
log2 fold change [1]: -0.041
log2 fold change [2]: 0.045
log2 fold change [3]: 0.08
log2 fold change [4]: -0.088
log2 fold change [5]: -0.014
log2 fold change [6]: -0.017
log2 fold change [7]: -0.042
log2 fold change [8]: 0.012
log2 fold change [9]: 0.069
log2 fold change [10]: -0.112

ORC3 isoform 2 (UniProt Q9UBD5)
log2 fold change [1]: 0.071
log2 fold change [2]: 0.043
log2 fold change [3]: 0.064
log2 fold change [4]: 0.265
log2 fold change [5]: -0.058
log2 fold change [6]: -0.002
log2 fold change [7]: 0.006
log2 fold change [8]: -0.068
log2 fold change [9]: 0.031
log2 fold change [10]: 0.027

OAT (UniProt P04181)
Sequence of UniProt P04181 (P04181 whole entry, looked up): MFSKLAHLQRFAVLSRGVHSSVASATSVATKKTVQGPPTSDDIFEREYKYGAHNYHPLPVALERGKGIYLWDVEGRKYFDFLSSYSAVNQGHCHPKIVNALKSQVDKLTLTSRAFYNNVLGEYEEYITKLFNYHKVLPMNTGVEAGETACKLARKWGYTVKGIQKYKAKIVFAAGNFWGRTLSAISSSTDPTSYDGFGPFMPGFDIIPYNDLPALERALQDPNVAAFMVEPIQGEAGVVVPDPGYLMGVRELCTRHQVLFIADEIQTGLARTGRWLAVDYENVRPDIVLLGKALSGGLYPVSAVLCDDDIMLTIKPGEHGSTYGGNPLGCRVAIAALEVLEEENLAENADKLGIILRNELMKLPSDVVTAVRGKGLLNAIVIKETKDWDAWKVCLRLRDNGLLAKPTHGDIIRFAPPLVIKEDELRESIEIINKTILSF
log2 fold change [1]: -0.028
log2 fold change [2]: -0.183
log2 fold change [3]: 0.03
log2 fold change [4]: -0.054
log2 fold change [5]: -0.025
log2 fold change [6]: -0.095
log2 fold change [7]: 0.011
log2 fold change [8]: 0.004
log2 fold change [9]: -0.076
log2 fold change [10]: 0.12

NELFA (UniProt Q9H3P2)
log2 fold change [1]: 0.031
log2 fold change [2]: 0.035
log2 fold change [3]: -0.084
log2 fold change [4]: -0.117
log2 fold change [5]: 0.092
log2 fold change [6]: 0.105
log2 fold change [7]: 0.36
log2 fold change [8]: 0.017
log2 fold change [9]: -0.079
log2 fold change [10]: 0.076

NELFB isoform 2 (UniProt Q8WX92)
log2 fold change [1]: 0.01
log2 fold change [2]: 0.046
log2 fold change [3]: 0.019
log2 fold change [4]: -0.026
log2 fold change [5]: -0.007
log2 fold change [6]: 0.085
log2 fold change [7]: -0.006
log2 fold change [8]: -0.02
log2 fold change [9]: -0.029
log2 fold change [10]: 0.141

MRPS2 (UniProt Q9Y399)
log2 fold change [1]: -0.052
log2 fold change [2]: -0.05
log2 fold change [3]: -0.02
log2 fold change [4]: -0.054
log2 fold change [5]: -0.19
log2 fold change [6]: 0.005
log2 fold change [7]: -0.036
log2 fold change [8]: 0.006
log2 fold change [9]: 0.071
log2 fold change [10]: -0.015

OTUD6B (UniProt Q8N6M0)
log2 fold change [1]: 0.016
log2 fold change [2]: -0.025
log2 fold change [3]: 0.1
log2 fold change [4]: -0.012
log2 fold change [5]: 0.005
log2 fold change [6]: 0.005
log2 fold change [7]: -0.017
log2 fold change [8]: -0.013
log2 fold change [9]: -0.028
log2 fold change [10]: 0.017

NOLC1 isoform 2 (UniProt Q14978)
log2 fold change [1]: 0.016
log2 fold change [2]: 0.21
log2 fold change [3]: 0.015
log2 fold change [4]: 0.199
log2 fold change [5]: -0.112
log2 fold change [6]: -0.093
log2 fold change [7]: 0.041
log2 fold change [8]: 0.104
log2 fold change [9]: 0.052
log2 fold change [10]: 0.056

NA, A0A096LPI6
log2 fold change [1]: 0.008
log2 fold change [2]: -0.044
log2 fold change [3]: 0.019
log2 fold change [4]: -0.014
log2 fold change [5]: -0.034
log2 fold change [6]: -0.123
log2 fold change [7]: 0.018
log2 fold change [8]: 0.074
log2 fold change [9]: 0.029
log2 fold change [10]: -0.02

NANS (UniProt Q9NR45)
log2 fold change [1]: -0.11
log2 fold change [2]: -0.115
log2 fold change [3]: 0.017
log2 fold change [4]: -0.045
log2 fold change [5]: -0.008
log2 fold change [6]: -0.017
log2 fold change [7]: -0.057
log2 fold change [8]: -0.017
log2 fold change [9]: -0.005
log2 fold change [10]: -0.018

NUP205 (UniProt Q92621)
Sequence of UniProt Q92621 (Q92621 whole entry, looked up): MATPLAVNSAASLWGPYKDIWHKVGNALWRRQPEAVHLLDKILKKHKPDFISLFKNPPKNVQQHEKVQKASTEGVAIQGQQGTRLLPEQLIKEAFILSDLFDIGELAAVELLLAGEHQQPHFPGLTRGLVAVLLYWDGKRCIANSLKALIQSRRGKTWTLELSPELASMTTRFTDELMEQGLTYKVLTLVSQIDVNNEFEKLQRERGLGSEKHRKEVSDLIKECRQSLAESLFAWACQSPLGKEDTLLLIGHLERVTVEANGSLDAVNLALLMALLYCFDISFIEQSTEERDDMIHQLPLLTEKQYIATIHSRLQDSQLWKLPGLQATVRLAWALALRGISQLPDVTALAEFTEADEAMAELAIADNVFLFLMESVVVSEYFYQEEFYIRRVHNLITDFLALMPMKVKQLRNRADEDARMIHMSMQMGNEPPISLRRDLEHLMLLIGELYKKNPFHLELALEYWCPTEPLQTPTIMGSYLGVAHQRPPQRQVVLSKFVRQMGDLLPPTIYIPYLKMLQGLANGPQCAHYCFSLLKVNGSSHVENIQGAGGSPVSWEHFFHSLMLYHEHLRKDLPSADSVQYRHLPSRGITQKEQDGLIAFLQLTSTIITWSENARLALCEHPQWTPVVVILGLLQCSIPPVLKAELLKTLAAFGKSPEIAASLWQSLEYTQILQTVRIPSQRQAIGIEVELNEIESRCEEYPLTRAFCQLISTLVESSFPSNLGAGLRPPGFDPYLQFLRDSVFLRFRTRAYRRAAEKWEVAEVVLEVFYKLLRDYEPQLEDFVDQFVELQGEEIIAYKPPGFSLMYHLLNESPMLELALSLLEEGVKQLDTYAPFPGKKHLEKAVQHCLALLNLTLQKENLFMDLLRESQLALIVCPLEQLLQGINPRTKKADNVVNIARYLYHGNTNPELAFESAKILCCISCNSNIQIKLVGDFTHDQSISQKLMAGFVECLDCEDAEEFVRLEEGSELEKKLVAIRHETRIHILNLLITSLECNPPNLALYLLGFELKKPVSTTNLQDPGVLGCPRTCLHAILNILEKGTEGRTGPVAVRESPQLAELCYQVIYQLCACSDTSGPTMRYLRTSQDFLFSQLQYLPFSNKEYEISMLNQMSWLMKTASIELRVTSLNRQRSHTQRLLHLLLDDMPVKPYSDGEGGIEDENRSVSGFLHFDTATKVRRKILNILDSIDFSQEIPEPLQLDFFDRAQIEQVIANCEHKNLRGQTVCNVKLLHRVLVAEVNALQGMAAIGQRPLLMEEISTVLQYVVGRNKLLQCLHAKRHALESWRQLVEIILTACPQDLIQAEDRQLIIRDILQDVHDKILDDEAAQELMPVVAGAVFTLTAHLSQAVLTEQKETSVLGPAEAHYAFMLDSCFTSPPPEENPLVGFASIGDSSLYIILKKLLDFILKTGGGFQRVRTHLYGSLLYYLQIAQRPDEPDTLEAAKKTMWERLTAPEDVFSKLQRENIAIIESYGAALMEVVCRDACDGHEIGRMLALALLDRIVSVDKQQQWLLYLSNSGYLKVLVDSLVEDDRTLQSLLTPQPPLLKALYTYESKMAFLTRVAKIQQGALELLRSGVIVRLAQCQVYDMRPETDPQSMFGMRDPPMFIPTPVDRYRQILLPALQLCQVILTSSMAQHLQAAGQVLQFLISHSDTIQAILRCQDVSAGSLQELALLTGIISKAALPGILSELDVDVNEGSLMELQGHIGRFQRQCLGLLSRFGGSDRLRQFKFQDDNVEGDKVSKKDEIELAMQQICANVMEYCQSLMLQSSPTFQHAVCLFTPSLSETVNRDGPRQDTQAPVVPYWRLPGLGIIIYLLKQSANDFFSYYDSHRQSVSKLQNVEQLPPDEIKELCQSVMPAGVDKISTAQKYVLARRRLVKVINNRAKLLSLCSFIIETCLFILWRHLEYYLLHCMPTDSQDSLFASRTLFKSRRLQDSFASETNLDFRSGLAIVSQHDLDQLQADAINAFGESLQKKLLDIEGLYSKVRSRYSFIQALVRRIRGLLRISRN
log2 fold change [1]: 0.015
log2 fold change [2]: 0.01
log2 fold change [3]: 0.009
log2 fold change [4]: -0.08
log2 fold change [5]: -0.014
log2 fold change [6]: 0.058
log2 fold change [7]: -0.011
log2 fold change [8]: -0.008
log2 fold change [9]: -0.03
log2 fold change [10]: -0.01

OGFOD1 (UniProt Q8N543)
log2 fold change [1]: -0.294 (active)
log2 fold change [2]: -0.05
log2 fold change [3]: -0.02
log2 fold change [4]: -0.038
log2 fold change [5]: -0.021
log2 fold change [6]: 0.001
log2 fold change [7]: 0.015
log2 fold change [8]: 0.041
log2 fold change [9]: -0.034
log2 fold change [10]: 0.065

MYH11 isoform 2 (UniProt P35749)
log2 fold change [1]: 0.027
log2 fold change [2]: -0.002
log2 fold change [3]: 0.022
log2 fold change [4]: -0.045
log2 fold change [5]: 0.033
log2 fold change [6]: 0.067
log2 fold change [7]: 0.025
log2 fold change [8]: -0.033
log2 fold change [9]: 0.018
log2 fold change [10]: -0.035

NR2C2 isoform 2 (UniProt P49116)
log2 fold change [1]: 0.026
log2 fold change [2]: 0.019
log2 fold change [3]: 0.055
log2 fold change [4]: 0.041
log2 fold change [5]: -0.173
log2 fold change [6]: 0.028
log2 fold change [7]: -0.052
log2 fold change [8]: 0.084
log2 fold change [9]: -0.004
log2 fold change [10]: 0.019

MRPL47 (UniProt Q9HD33)
log2 fold change [1]: -0.068
log2 fold change [2]: 0.183
log2 fold change [3]: 0.072
log2 fold change [4]: -0.042
log2 fold change [5]: -0.087
log2 fold change [6]: -0.033
log2 fold change [7]: -0.134
log2 fold change [8]: -0.186
log2 fold change [9]: 0.072
log2 fold change [10]: 0.745 (active)

NUDT16 (UniProt Q96DE0)
log2 fold change [1]: -0.033
log2 fold change [2]: -0.018
log2 fold change [3]: 0.1
log2 fold change [4]: -0.01
log2 fold change [5]: -0.168
log2 fold change [6]: 0.025
log2 fold change [7]: 0.005
log2 fold change [8]: 0.112
log2 fold change [9]: 0.054
log2 fold change [10]: 0.045

NFATC3 (UniProt Q12968)
Sequence of UniProt Q12968 (Q12968 whole entry, looked up): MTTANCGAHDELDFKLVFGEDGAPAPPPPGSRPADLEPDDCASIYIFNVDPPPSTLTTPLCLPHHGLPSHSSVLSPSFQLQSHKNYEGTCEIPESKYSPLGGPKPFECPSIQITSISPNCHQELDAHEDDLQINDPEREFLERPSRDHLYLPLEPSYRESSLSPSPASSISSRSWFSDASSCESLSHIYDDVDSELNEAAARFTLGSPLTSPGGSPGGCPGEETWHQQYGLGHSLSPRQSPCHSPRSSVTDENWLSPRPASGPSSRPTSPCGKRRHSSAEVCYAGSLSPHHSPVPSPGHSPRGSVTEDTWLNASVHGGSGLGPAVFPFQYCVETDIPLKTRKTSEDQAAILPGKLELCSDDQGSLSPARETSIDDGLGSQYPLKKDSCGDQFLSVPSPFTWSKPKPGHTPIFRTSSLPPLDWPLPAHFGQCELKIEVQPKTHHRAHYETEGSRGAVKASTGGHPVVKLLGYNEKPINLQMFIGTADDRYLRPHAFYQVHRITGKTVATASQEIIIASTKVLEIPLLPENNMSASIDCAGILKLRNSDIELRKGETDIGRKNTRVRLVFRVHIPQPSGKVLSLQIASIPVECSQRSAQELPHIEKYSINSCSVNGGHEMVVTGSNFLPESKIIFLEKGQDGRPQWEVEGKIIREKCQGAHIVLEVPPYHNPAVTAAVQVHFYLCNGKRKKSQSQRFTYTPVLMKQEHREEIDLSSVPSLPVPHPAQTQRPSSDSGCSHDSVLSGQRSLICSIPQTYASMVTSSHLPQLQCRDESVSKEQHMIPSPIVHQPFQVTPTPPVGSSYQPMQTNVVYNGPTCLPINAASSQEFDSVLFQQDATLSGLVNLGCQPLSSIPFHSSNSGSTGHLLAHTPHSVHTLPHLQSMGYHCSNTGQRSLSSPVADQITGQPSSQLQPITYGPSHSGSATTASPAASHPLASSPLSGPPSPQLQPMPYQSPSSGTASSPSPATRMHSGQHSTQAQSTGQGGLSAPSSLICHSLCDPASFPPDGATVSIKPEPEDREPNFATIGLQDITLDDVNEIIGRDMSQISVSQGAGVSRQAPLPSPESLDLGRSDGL
log2 fold change [1]: 0.039
log2 fold change [2]: 0.056
log2 fold change [3]: -0.109
log2 fold change [4]: -0.009
log2 fold change [5]: 0.006
log2 fold change [6]: -0.109
log2 fold change [7]: 0.048
log2 fold change [8]: -0.002
log2 fold change [9]: 0.015
log2 fold change [10]: 0.086

NAA38 isoform 2 (UniProt Q9BRA0)
log2 fold change [1]: 0.033
log2 fold change [2]: -0.014
log2 fold change [3]: 0.001
log2 fold change [4]: -0.045
log2 fold change [5]: 0.044
log2 fold change [6]: -0.005
log2 fold change [7]: 0.02
log2 fold change [8]: 0.052
log2 fold change [9]: 0.062
log2 fold change [10]: 0.023

MNAT1 (UniProt P51948)
Sequence of UniProt P51948 (P51948 whole entry, looked up): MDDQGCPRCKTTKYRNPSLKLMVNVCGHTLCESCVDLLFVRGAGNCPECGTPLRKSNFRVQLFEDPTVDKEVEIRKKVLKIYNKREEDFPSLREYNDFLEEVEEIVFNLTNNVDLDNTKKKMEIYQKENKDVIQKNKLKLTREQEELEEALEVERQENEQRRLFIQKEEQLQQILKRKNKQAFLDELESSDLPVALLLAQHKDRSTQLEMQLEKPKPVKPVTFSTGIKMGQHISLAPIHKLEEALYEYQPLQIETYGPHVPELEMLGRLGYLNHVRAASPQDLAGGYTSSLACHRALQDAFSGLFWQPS
log2 fold change [1]: -0.025
log2 fold change [2]: 0.073
log2 fold change [3]: 0.011
log2 fold change [4]: 0.021
log2 fold change [5]: -0.047
log2 fold change [6]: -0.04
log2 fold change [7]: -0.039
log2 fold change [8]: 0.036
log2 fold change [9]: 0.009
log2 fold change [10]: -0.016

NUMBL (UniProt Q9Y6R0)
log2 fold change [1]: -0.079
log2 fold change [2]: 0.128
log2 fold change [3]: -0.012
log2 fold change [4]: -0.061
log2 fold change [5]: -0.168
log2 fold change [6]: 0.005
log2 fold change [7]: 0.036
log2 fold change [8]: -0.149
log2 fold change [9]: 0.012
log2 fold change [10]: -0.022

NDUFB7 (UniProt P17568)
Sequence of UniProt P17568 (P17568 whole entry, looked up): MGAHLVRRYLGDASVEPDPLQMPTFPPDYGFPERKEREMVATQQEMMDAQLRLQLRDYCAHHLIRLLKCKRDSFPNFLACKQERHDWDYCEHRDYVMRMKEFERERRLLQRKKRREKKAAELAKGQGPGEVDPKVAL
log2 fold change [1]: -0.011
log2 fold change [2]: -0.023
log2 fold change [3]: -0.03
log2 fold change [4]: -0.025
log2 fold change [5]: -0.051
log2 fold change [6]: -0.077
log2 fold change [7]: 0
log2 fold change [8]: 0.002
log2 fold change [9]: -0.013
log2 fold change [10]: -0.066

PAAF1 (UniProt Q9BRP4)
log2 fold change [1]: -0.013
log2 fold change [2]: -0.082
log2 fold change [3]: -0.008
log2 fold change [4]: -0.026
log2 fold change [5]: -0.062
log2 fold change [6]: 0.026
log2 fold change [7]: -0.002
log2 fold change [8]: 0.047
log2 fold change [9]: 0.027
log2 fold change [10]: 0.048

NDUFA9 (UniProt Q16795)
log2 fold change [1]: -0.002
log2 fold change [2]: -0.116
log2 fold change [3]: 0.008
log2 fold change [4]: -0.229 (active)
log2 fold change [5]: -0.04
log2 fold change [6]: -0.008
log2 fold change [7]: -0.055
log2 fold change [8]: 0.014
log2 fold change [9]: -0.052
log2 fold change [10]: -0.024

NUP107 (UniProt P57740)
log2 fold change [1]: -0.005
log2 fold change [2]: 0.233
log2 fold change [3]: 0.032
log2 fold change [4]: 0.026
log2 fold change [5]: 0.007
log2 fold change [6]: -0.116
log2 fold change [7]: -0.073
log2 fold change [8]: -0.04
log2 fold change [9]: 0.137
log2 fold change [10]: -0.13

MORC3 (UniProt Q14149)
log2 fold change [1]: 0.013
log2 fold change [2]: -0.04
log2 fold change [3]: 0.015
log2 fold change [4]: 0.021
log2 fold change [5]: 0.039
log2 fold change [6]: 0.146
log2 fold change [7]: -0.082
log2 fold change [8]: 0
log2 fold change [9]: -0.058
log2 fold change [10]: 0.196

MSH2 (UniProt P43246)
Sequence of UniProt P43246 (P43246 whole entry, looked up): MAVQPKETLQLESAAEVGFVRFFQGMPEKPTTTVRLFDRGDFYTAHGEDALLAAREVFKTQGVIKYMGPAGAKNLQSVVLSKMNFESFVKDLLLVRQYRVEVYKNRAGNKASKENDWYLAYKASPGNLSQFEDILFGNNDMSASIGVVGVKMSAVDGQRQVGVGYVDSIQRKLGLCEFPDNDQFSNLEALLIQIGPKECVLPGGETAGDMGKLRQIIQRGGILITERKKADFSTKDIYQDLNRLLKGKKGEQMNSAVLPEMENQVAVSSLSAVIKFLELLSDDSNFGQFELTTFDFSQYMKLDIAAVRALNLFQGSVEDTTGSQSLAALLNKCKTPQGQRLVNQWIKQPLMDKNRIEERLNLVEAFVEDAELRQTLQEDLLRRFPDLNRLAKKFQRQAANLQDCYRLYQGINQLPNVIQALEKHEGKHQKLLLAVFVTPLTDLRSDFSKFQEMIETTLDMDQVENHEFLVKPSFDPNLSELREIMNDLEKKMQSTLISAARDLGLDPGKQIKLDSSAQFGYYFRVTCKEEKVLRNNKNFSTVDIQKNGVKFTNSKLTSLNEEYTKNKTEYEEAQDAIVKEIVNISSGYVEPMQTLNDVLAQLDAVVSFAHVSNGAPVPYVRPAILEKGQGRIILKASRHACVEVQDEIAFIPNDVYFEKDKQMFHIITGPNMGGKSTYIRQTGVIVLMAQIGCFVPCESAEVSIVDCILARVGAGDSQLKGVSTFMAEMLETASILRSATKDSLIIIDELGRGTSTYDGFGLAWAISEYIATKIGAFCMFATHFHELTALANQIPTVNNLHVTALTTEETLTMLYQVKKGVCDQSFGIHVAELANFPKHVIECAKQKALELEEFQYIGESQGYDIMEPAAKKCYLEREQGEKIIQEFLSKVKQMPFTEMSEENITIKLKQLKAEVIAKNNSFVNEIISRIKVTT
log2 fold change [1]: 0.072
log2 fold change [2]: 0
log2 fold change [3]: 0.057
log2 fold change [4]: -0.019
log2 fold change [5]: -0.018
log2 fold change [6]: 0.024
log2 fold change [7]: 0.007
log2 fold change [8]: -0.026
log2 fold change [9]: -0.021
log2 fold change [10]: 0.144

NUP98 (UniProt P52948)
log2 fold change [1]: -0.003
log2 fold change [2]: 0.045
log2 fold change [3]: 0.009
log2 fold change [4]: 0.061
log2 fold change [5]: 0.007
log2 fold change [6]: 0.047
log2 fold change [7]: 0.026
log2 fold change [8]: -0.057
log2 fold change [9]: 0.02
log2 fold change [10]: 0.027

NISCH (UniProt Q9Y2I1)
log2 fold change [1]: -0.008
log2 fold change [2]: -0.029
log2 fold change [3]: -0.022
log2 fold change [4]: -0.015
log2 fold change [5]: 0.023
log2 fold change [6]: -0.119
log2 fold change [7]: -0.014
log2 fold change [8]: 0.106
log2 fold change [9]: 0.041
log2 fold change [10]: -0.061
